89 compounds from PubChem BioAssay AID504660 (National Center for Advancing Translational Sciences (NCATS), 2011) can be followed below.

Out of some 360,000 compounds screened, about 3,700 (1%) were called active. The sample holds actives, similar compounds and a random draw of the others, so the mix is not that of the screen. Unmarked numbers belong to inactive results. Rule as the data show it: active = activation above about 30%; inactive = the rest.

Chain of D(1A) dopamine receptor (Homo sapiens) (P21728 whole entry, looked up): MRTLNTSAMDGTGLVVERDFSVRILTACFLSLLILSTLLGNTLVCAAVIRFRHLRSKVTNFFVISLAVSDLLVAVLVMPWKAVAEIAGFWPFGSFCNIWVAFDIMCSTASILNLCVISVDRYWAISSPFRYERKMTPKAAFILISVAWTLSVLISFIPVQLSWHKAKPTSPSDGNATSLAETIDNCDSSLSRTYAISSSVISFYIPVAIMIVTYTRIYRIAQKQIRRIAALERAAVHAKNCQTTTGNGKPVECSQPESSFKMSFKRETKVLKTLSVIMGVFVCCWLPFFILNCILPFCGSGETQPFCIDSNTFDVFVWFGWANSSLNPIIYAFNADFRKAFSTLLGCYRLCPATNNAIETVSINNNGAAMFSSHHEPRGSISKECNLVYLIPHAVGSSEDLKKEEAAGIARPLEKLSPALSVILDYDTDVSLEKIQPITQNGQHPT

The assay has as its target D(1A) dopamine receptor (Homo sapiens) (UniProt P21728). Put plainly: Allosteric Agonists of the Human D1 Dopamine Receptor: qHTS. Also: 0% is about no effect. To be noted: HEK293 T-REx D1 cells, calcium flux, agonist mode; at 2 µM; active compounds read high. The procedure, abridged: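 Agonism was scored from calcium flux recorded over 180 s (1 read/s) after pintool compound addition, following a 10-cycle baseline. Cells were inducible force-coupled HEK293 TREx D1, plated overnight at 30 C and loaded with no-wash calcium dye.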
(Quantitative high-throughput screening tests each substance at several concentrations.)
Regarding `CC(C)N(Cc1ccccc1)C(=S)Nc1ccc(OC(F)F)cc1`, the activation is 15.8%. On to `Cc1oc(C)c2c(=O)cc(-c3ccc4c(c3)OCO4)cc(OC(=O)c3ccc(Cl)cc3)c12`, for which the activation is 5.82%. Regarding `Cc1cc(Br)ccc1NC(=S)NC1CCCC1`, the activation is 9.12%.

`Cc1ccc(Cl)cc1N1CCN(C(=O)c2cccn3c(=O)c4cc(Cl)ccc4nc23)CC1`: the activation is 2.28%. For the compound `CCc1nc2ccc(C(=O)N3CCN(c4cc(Cl)ccc4C)CC3)cc2nc1CC`, the activation was 5.95%.

Consider `COc1ccccc1OCCC(=O)OCC(=O)NCc1ccccc1`, for which the activation was -0.432%. The result for `Cc1cccc(N2CCN(S(=O)(=O)c3ccc4[nH]c5c(c4c3)CCCCC5)CC2)c1C` reads 2.57%; that for `COC(=O)c1cc(C(=O)CSc2nc(C)cc(C)n2)ccc1O`, 257% (active); that for `CCCn1c(=O)c(-c2ccccc2)c(O)c2ccccc21`, 0.534%. The result for `Cc1cc(C)cc(NC(c2nnc(-c3cccc(F)c3)o2)c2ccc(F)cc2Cl)c1` (centres undefined) reads 2.35%; that for `Cc1ccc2nc(N3C(=O)C(O)=C(C(=O)c4ccco4)C3c3cccc(O)c3)sc2c1` (centres undefined), 7.96%; that for `CCc1ccccc1NC(=O)Cn1c(=O)n(CC2CCC(C(=O)NCCc3ccccc3)CC2)c(=O)c2ccccc21` (centres undefined), -1.58%. For `Cc1cc(=O)c2cc(C(=O)Nc3cccc(C)c3C)ccc2[nH]1` the value was -0.195%. As for `Cc1ccc(C)c(N2C(=O)N(Cc3c(F)cccc3Cl)c3ccccc3S2(=O)=O)c1`, the activation was 5.6%.

Regarding `Cc1c(NC(=O)CCCOc2ccccc2)cccc1[N+](=O)[O-]`, the activation was 0.0331%. For `CCOC(=O)CC1COCCN1C(=O)c1cc(COc2ccc(F)c(F)c2)on1` (centres undefined) the value was 43.4% (active). The result for `COc1ccc(C2COC(=O)C2=N)c(NC(=O)c2ccccc2)c1` (centres undefined) reads 0.266%; that for `O=C(COc1ccc(NC(=O)c2ccccc2[N+](=O)[O-])cc1)c1ccc(F)cc1`, 3.67%. For `CCOC(=O)NN1C(=O)c2ccccc2NC1c1ccccc1O` (centres undefined) the value was 0.398%; for `CSc1ncc(Cl)c(C(=O)Nc2ccc(S(=O)(=O)N3CCCC(C)C3)cc2)n1` (centres undefined), 3.25%; for `COc1cc(OC)c(-n2cc(-c3ccc(Cl)cc3)[nH]c2=O)cc1Cl`, 87.1% (active). Take `CCOc1cc(/C=C(\C#N)C(=O)Nc2ccccc2C)ccc1OCc1cc(=O)n2nc(CC)sc2n1`: the activation is 5.19%. For `CCCCOC(=O)/C(C#N)=C/c1ccc(-c2cccc(C(F)(F)F)c2)o1` the value was 6.87%. For `CCOc1ccc2nc(N3CCCC(C(=O)Nc4cc(C)ccc4C)C3)sc2c1` (centres undefined) the value was -0.891%; for `N#Cc1c(-c2ccccc2)nc(SCc2cccc(C(F)(F)F)c2)[nH]c1=O`, 42.4% (active).

As for `O=C(CSc1nc2ccccc2nc1Cc1ccccc1)N1CCCCC1`, the activation was 4.62%. For `CCC(=O)NC(=S)Nc1ccc(NC(=O)c2ccco2)c(Cl)c1` the value was 42.4% (active); for `CCOc1ccc(CNC(=O)c2ccc3c(c2)nnn3C2CCCC2)cc1`, 1.9%. As for `Cn1nc(-c2ccccc2)c(CO)c1Sc1ccccc1`, the activation is 2.17%. For `CCN(CC)c1ccc(NC(=O)CN2CCN(CC(=O)Nc3ccc(Cl)cc3)CC2)cc1` the value was 2.48%. The result for `CCN(CC)c1ccc2oc(=O)c(C)nc2c1` reads 192% (active). With `Cc1ccc(O)c(NC(=O)c2cc(-c3ccc(F)cc3)no2)c1`, the activation was -1.3%. On to `Cc1ccc(S(=O)(=O)N2CCCCC2)cc1NC(=O)c1cccnc1`, for which the activation was 4.22%.

On to `CCCN1CN=C(NS(=O)(=O)c2ccc(NC(C)=O)cc2)NC1`, for which the activation was -0.217%. For `COc1ccc(CCNc2nc(-c3ccc(Cl)cc3)cc(C(F)(F)F)n2)cc1OC` the value was 7.69%; for `CCCCCOC(=O)c1ccc(N2C(=O)C3C4C=CC(C4)C3C2=O)cc1` (centres undefined), 19.5%; for `CCOC(=O)N1CCc2c(sc(NCc3cccc(F)c3)c2C(=O)Nc2ccccc2OCC)C1`, -1.06%. For `Cc1ccccc1S(=O)(=O)N1[C@@H](c2cccc(Cl)c2)C(C(=O)O)=CC[C@H]1c1ccc(Cl)cc1` the value was 2.18%; for `COc1ccc(NC(=O)CN2CCCN(Cc3ccccc3)S2(=O)=O)cc1`, -2.31%; for `Cc1ccc(NC(=O)CN2C(=O)NC(C)(c3ccc(Cl)cc3)C2=O)c(Br)c1` (centres undefined), 37.2% (active). Consider `Cc1ccc(S(=O)(=O)NCCNC(C)c2ccc(Br)cc2)cc1` (centres undefined), for which the activation was 6.77%. In the case of `COc1ccc2cc(-c3nc(Cl)c4c5c(sc4n3)CC(C)CC5)c(=O)oc2c1` (centres undefined), the activation was 8.22%. The result for `CCc1ccccc1NC(=O)c1sc2nc3c(cc2c1N)CN(Cc1ccccc1)CC3` reads 0.298%; that for `Cc1ccccc1-n1c(C)cc(/C=N/NC(=O)c2ccc(CN3CCOCC3)cc2)c1C`, 9.59%; that for `CCOC(=O)c1cc(NC(=O)c2ccc(Cl)cc2)c(=O)oc1-c1ccccc1`, 3.05%. The result for `COc1ccccc1NC(=O)c1sc2nc(C)c(C(=O)Nc3ccc(Cl)cc3)c(-c3ccc(Br)cc3)c2c1N` reads 48.4% (active).

As to `NS(=O)(=O)c1ccc(NC(=O)COC(=O)c2c3c(nc4ccccc24)/C(=C\c2ccc4c(c2)OCO4)CCC3)cc1`, the activation was 59.4% (active). For `CCOc1cc(/C=C(\C#N)c2nc(-c3cccs3)c(NC(C)=O)s2)ccc1O` the value was 115% (active); for `Cc1cc(OCC(=O)NCC2(N(C)C)CCCCC2)cc(C)c1Cl`, 9.34%; for `COc1cc(-c2cc3n(C)c(C)c(CCC(=O)Nc4ccc(F)cc4)c(=O)n3n2)cc(OC)c1OC`, 0.314%. The result for `Cc1cc(S(=O)(=O)c2cc3ccc(O)c(C)c3oc2=O)ccc1F` reads 56.6% (active); that for `CN(C(=O)CSc1nnnn1-c1ccccc1)C1CCCCC1`, 0.493%; that for `Cc1ccc(NC(=O)c2cn3c4c(ccc(Cl)c4c2=O)OC(C)C3)cc1C` (centres undefined), 2.01%. For `COc1ccc(Cl)cc1N(C)C(=O)c1cc2c(=O)oc3ccc(C)cc3c2s1` the value was 1.68%. Take `COc1ccc(-c2nc(CN3CCC(C(=O)NCc4ccccc4)CC3)c(C)o2)cc1OC`: the activation was -1.51%. For `N#CN1CCC(NC(=O)c2ccc(F)cc2)CC1` the value was 3.29%; for `NC(=O)c1ccc(NC(=O)COC(=O)c2c3c(nc4ccccc24)/C(=C\c2ccc4c(c2)OCO4)CCC3)cc1`, 51.7% (active). For `CCOc1ccccc1C(=O)NC1(C(F)(F)F)C(=O)Nc2c1c(=O)[nH]c(=O)n2-c1ccc(F)cc1` (centres undefined) the value was 0.807%. Regarding `COc1ccc(Nc2cc(C(=O)NCCCN(C)c3ccccc3)c3ccccc3n2)c(OC)c1`, the activation is 1.01%. For `O=C(/C=C/c1ccc(OCc2c(F)cccc2Cl)cc1)N1CCOCC1`, the activation is 59.7% (active). As to `CCN1CCN(c2ncc3c(n2)CC(c2ccccc2O)CC3=O)CC1` (centres undefined), the activation was 9.15%.

For the compound `CCOc1ccccc1CNC(=O)c1cnc2c(-c3ccc(OCC)c(OCC)c3)c(C)nn2c1C`, the activation was 1.83%. The result for `CCc1ccc(CNC(=O)c2ccc(CS(=O)c3ccc(Br)cc3)o2)cc1` (centres undefined) reads 2.59%; that for `COc1ccc(-c2nc3scc(CCNS(=O)(=O)c4cc(F)ccc4OC)n3n2)cc1OC`, -4.62%; that for `N#C/C=C(/c1ccc(F)cc1)N1CCOCC1`, 5.96%.

In the case of `CCc1ccc(NC(=O)c2cc(S(=O)(=O)N3CCCC(C)C3)cn2C)cc1` (centres undefined), the activation is 3.74%. `CCc1ccccc1NC(=O)N1CCN(C(=O)c2nsc3ccccc23)CC1`: the activation is 2.7%. For `COc1cc(Br)cc2cc(S(=O)(=O)c3ccccc3)c(=O)oc12` the value was 2.11%; for `Cc1ccc(Cl)cc1N1CCN(C(=O)c2cnc3c(-c4ccc(F)cc4)c(C)nn3c2C)CC1`, 1.96%. Consider `Cc1cc2n(n1)C(c1cc(C(C)(C)C)c(O)cc1O)Nc1ccccc1-2` (centres undefined), for which the activation was 38.8% (active). The result for `O=C(NCCCN1CCCCC1)c1ccc2c(c1)NC(=O)C(N1CCOCC1)S2` (centres undefined) reads 1.92%. For `COc1cc(/C=C(\C#N)c2nc3c(s2)CC(C)CC3)ccc1O` (centres undefined), the activation is 35.8% (active). With `COc1cc(NS(=O)(=O)c2cccs2)cc(OC)c1`, the activation is -0.545%. For the compound `CCC(O)C1CCN(Cc2cn(-c3ccc(OC)cc3)nc2-c2cccc(F)c2)CC1` (centres undefined), the activation was 34.2% (active). For `Cc1nnc(NC(=O)CSc2nc3c([nH]c4ccccc43)c(=O)n2-c2cccc(Cl)c2)s1` the value was -0.131%; for `CCCOc1ccc(C(=O)Nc2ccc3oc(-c4cccc(Cl)c4Cl)nc3c2)cc1`, 1.7%. As to `COc1cccc(/C=C/C(=O)OCC(=O)N2CCCc3ccccc32)c1`, the activation was 9.89%.

Regarding `CN1CCOc2cc(S(=O)(=O)N3CCN(S(=O)(=O)c4c(F)cccc4F)CC3)cnc21`, the activation was 1.83%. Regarding `Cn1nnnc1SCCNCc1ccc(Cl)c(Cl)c1`, the activation was -0.329%. For `Cc1ccc(NC(=O)COC(=O)CNC(=O)c2ccc(Cl)cc2Cl)cc1S(=O)(=O)N1CCOCC1` the value was 31.1% (active); for `CCc1cccc(NC(=O)c2cc(-c3ccccc3)n[nH]2)c1`, 12.3%.

Consider `O=C(Nc1ccc(O)c(-c2nc3ccccc3o2)c1)c1ccc(-c2cccc(Cl)c2)o1`, for which the activation is 0.486%. For `CC(O)CNCCOc1cccc(Oc2ccccc2)c1` (centres undefined) the value was 4.04%; for `Cc1cccc(OCCSc2nc3ccc(NC(=O)COc4ccccc4C)cc3s2)c1`, 14.8%; for `COc1ccc(Cl)cc1S(=O)(=O)N1CCC(O)(c2ccc(Cl)cc2)CC1`, 4.61%. For the compound `Cc1cccc(NC(=O)N2CCC(CN3CCc4ccccc4C3)CC2)c1C`, the activation is 6.8%. Take `CC1=CC2=NC(=O)/C(=C/c3coc4ccccc4c3=O)C(=N)N2O1`: the activation was 227% (active). The result for `Cc1cc(C)nc(NC(=O)Nc2ccccc2C(F)(F)F)n1` reads 7.87%. On to `CCC(C(=O)Nc1cccc(Cl)c1C)n1nc(-c2ccc(C)cc2)ccc1=O` (centres undefined), for which the activation is 1.44%.
